Records with an inconclusive call do not appear. Activity calls are given as the source filed them. Calls follow the shape of the dose curve; as a rule, active = well fitted activation curve with a large enough effect; inconclusive = small, poorly fitted or top-dose-only effect; inactive = no such curve, though single readings can be large or run the other way.
The compounds below were run against Cellular tumor antigen p53 (Homo sapiens) (UniProt P04637) (assay: Confirmatory qHTS for small molecule compounds that upregulate eGFP-tagged delta133p53alpha (in C-terminal) cells.). Details: delta133p53alpha-eGFP (C-terminal) reporter cells, GFP fluorescence upregulation; series mostly up to 57.5 µM; activation (upregulation): at the top concentration.
Sequence of Cellular tumor antigen p53 (Homo sapiens) (P04637 whole entry, looked up): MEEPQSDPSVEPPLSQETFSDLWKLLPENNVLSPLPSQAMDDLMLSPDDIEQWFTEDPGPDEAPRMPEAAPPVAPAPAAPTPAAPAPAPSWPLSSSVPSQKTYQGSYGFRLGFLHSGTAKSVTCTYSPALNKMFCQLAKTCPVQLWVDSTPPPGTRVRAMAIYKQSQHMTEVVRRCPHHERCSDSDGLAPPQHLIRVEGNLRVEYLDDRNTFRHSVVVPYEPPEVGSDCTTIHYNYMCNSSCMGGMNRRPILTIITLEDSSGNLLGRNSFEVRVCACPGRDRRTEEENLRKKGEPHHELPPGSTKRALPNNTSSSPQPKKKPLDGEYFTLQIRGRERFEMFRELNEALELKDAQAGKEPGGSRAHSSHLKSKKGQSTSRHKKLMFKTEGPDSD
From the text: Assay Development and Screening Technology
National Center for Advancing Translational Sciences (NCATS),
National Institute of Health (NIH), Rockville, Maryland
Cellular senescence (CS) is one of the hallmarks of aging and age-related diseases. Senescent cells are characterized by an irreversible growth arrest, an increase in senescence-associated beta-galactosidase (SA-beta-gal) activity and p16INK4a expression, an activation of the DNA damage response pathways, and the emergence of a senescence-associated secretory phenotype (SASP).
Delta133p53alpha, a human/primate-specific p53 protein isoform, delays or inhibits the induction of CS and SASP in various types of human cells, including progeria-derived fibroblasts, primary normal astrocytes, and CD8+ T lymphocytes. Induction of delta133p53alpha with small molecule compounds may provide therapeutic opportunities for inhibition of senescence/SASP-associated pathologies in progeria syndromes, astrocyte-mediated neuroprotection in neurodegenerative diseases, and possibly prevention and treatment of a wider range of senescence- and aging-associated diseases.
Here we report the development and validation of a cell-based quantitative high throughput screening (qHTS) assay in 1,536-well format. This qHTS assay uses the NCI-H358 cell line with doxycycline-inducible expression of enhanced green fluorescent protein (eGFP)-tagged delta133p53alpha, which allows efficient and highly quantitative measurement of the protein levels.
PROTOCOL TABLE (as described by Inglese J, Shamu CE and Guy RK. 2007)
SEQUENCE No. (e.g., 1, 2, 3, etc.); […] (e.g., Cells, Incubation, Reagent, etc.); VALUE; DESCRIPTION.
1; Cells; 4uL; 800 doxycycline treated cells / well in doxycycline-free media, 1536-well black, clear-bottom low base Aurora microplates.
2; Compounds; 23 nL; Kalypsis pin tool (Wako) equipped with 1536-well pin heads, 5-azacytidine positive control.
3; Incubation; 24 hr; 37C, 5% CO2; 95% relative humidity.
4; Aspiration; 1x; BioTek EL406 washer dispenser (Agilent).
5; Fixing; 3.5% paraformaldehyde, BioTek EL406 washer dispenser (Agilent).
6; Washing; 1x PBS; BioTek EL406 washer dispenser (Agilent).
7; Nuclei staining; 1:1000 dilution of Hoechst 33342 (Thermofisher), BioTek EL406 washer dispenser (Agilent).
8; Incubation; 20 min; in the dark at room temperature.
9; Washing; 2x, 1x PBS (ThermoFisher), BioTek EL406 washer dispenser (Agilent).
10; Reagent; 10 uL; 1x PBS per well, sealed with clear adhesive tape.
11; Detection; Fluorescence, Acumen eX3 laser scanning cytometer (STP Labtech), GFP filters […].
NOTES (numbers refer to sequence numbers above).
1. NCI-H358 cells expressing eGFP-tagged delta133p53alpha were grown in T75 culture flasks and treated with doxycycline for 24h, at 10 ng/ml for eGFP-D133p53a cells (N-terminal cell) and 100 ng/ml for D133p53a-eGFP cells (C-terminal cells). Cells were trypsinized, counted using a Counted 3 Automated Cell Counter (Thermo Fisher), and diluted to a concentration of 200,000 cells/ml. A Multidrop Combi Reagent Dispenser (ThermoFisher) was used to dispense 800 cells/well in […] of doxycycline-free media, into 1536-well black/clear bottom low base plates (AuroraMicroplates).
2. After plating cells, 23 nl of compound library, DMSO vehicle control or positive control (5-azacytidine) were transferred by Pin Tool (Wako). The plate map layout was the same for each plate: (column 1) non-doxycycline treated cells + DMSO vehicle control; (column 2) doxycycline treated cells + DMSO vehicle control baseline; (column 3) doxycycline treated cells + positive control 57.5 uM final concentration 5-azacytidine; (column 4) doxycycline treated cells + serial dilution of 5-azacytidine, 16-point 1:2 titration spanning 1.8 nM to […] final concentration; (columns 5-48) doxycycline treated cells + titration of library compounds.
3. Cells were incubated at 37 °C, 5 % CO2, 95% RH with breathable metal lid for 24h.
4-10. […]

Activation (upregulation), inactive:
CC(C)(CO)Cc1cc(C(C)(C)C)c(O)c(C(C)(C)C)c1 3%
O=C(O)c1cc2cc(F)ccc2[nH]1 3.59%
CN(C)C(=O)C(CCN1CCC(O)(c2ccc(Cl)cc2)CC1)(c1ccccc1)c1ccccc1 49.5%
Cn1cnc2c(NCc3ccccc3)nc(NCCO)nc21 3.46%
CCCCS(=N)(=O)CCC(N)C(=O)O (stereo not given) 0.0359%
CCCCCCCCCCCCCCCCCCOC[C@H](COP(=O)([O-])OCC[N+](C)(C)C)OC -18%
CCN1CCCC1CNC(=O)c1cc(S(=O)(=O)CC)c(N)cc1OC (stereo not given) 27.8%
CCCC(=O)NCCc1c2n(c3ccc(OC)cc13)CCCc1ccccc1-2 10.5%
Nc1nc(Cl)nc2c1ncn2[C@@H]1O[C@H](COP(=O)(O)OP(=O)(O)OP(=O)(O)O)[C@@H](O)[C@H]1O -17.8%
COC(=O)Nc1nc2ccc(C(=O)c3cccs3)cc2[nH]1 43.6%
O=Nc1c(-c2c(O)[nH]c3cc(Br)ccc23)[nH]c2ccccc12 4.1%
CC1CN(S(=O)(=O)c2cccc3cnccc23)CCN1 (stereo not given) 0.467%
CCN1CCCC1CNC(=O)c1cc(S(N)(=O)=O)ccc1OC (stereo not given) 7.93%
CCOC(=O)Nc1ccc(NCc2ccc(F)cc2)nc1N 24.1%
O=C1NC(=O)c2c1c(-c1ccccc1)cc1[nH]c3ccc(O)cc3c21 9.9%
Cc1cccc(-c2[nH]ncc2-c2ccc3ncccc3n2)n1 7.74%
NS(=O)(=O)c1ccc(-n2nc(C(F)(F)F)cc2-c2ccc(Cl)cc2)cc1 9.14%
CC(C)(C(=O)O)c1ccc(C(O)CCCN2CCC(C(O)(c3ccccc3)c3ccccc3)CC2)cc1 (stereo not given) 6.95%
N#Cc1cc([N+](=O)[O-])c2sc(C(N)=O)[n+]([O-])c2c1 3.58%
CN(C)c1nc(N)c(C(=O)N=C(N)N)nc1Cl 4.57%
C[C@]12CC[C@@H]3c4ccc(O)cc4C[C@@H](CCCCCCCCCS(=O)CCCC(F)(F)C(F)(F)F)[C@H]3[C@@H]1CC[C@@H]2O (stereo not given in full) 2.11%
Cn1c(=O)c2[nH]c(-c3ccccc3)nc2n(C)c1=O 18.6%
N=c1ccn2c(n1)O[C@H]1[C@H](O)[C@@H](CO)O[C@H]12 8.71%
O=C1N(c2ccccc2)c2ccccc2C1(Cc1ccncc1)Cc1ccncc1 10.3%
COc1cc2c(cc1OC)-c1cc(=Nc3c(C)cc(C)cc3C)n(C)c(=O)n1CC2 -16.1%

Potency, inactive:
CC(C)(C)[C@]1(O)CCN2C[C@H]3c4ccccc4CCc4cccc(c43)[C@@H]2C1

Potency, active:
CCN(CC)CCCC(C)Nc1c2ccc(Cl)cc2nc2ccc(OC)cc12 (stereo not given) 8.63 µM
CC[C@@]1(O)C(=O)OCc2c1cc1n(c2=O)Cc2cc3c(CN(C)C)c(O)ccc3nc2-1 4.85 µM
CC12C(=O)OC(=O)C1(C)C1CCC2O1 (stereo not given) 4.85 µM
CC1c2cccc(O)c2C(O)=C2C(=O)C3(O)C(O)=C(C(N)=O)C(=O)C(N(C)C)C3C(O)C21 (stereo not given) 0.0061 µM
O=[N+]([O-])c1ccc2c(c1)S(=O)(=O)C=C2 8.63 µM
Cc1cc(O)c2c(c1)C(=O)c1cc(O)cc(O)c1C2=O 21.7 µM
Brc1c(Br)c(Br)c2[nH]cnc2c1Br 21.7 µM
Cc1ccc(S(=O)(=O)N[C@@H](Cc2ccccc2)C(=O)CCl)cc1 15.3 µM
O=C1NCc2c1c1c3ccccc3[nH]c1c1[nH]c3ccccc3c21 27.3 µM
O=C1NC(=O)c2cc(Nc3ccccc3)c(Nc3ccccc3)cc21 9.68 µM
O=C1C(SCCO)=C(SCCO)C(=O)c2ccccc21 9.68 µM
COc1cc(/C=C(\C#N)C(=O)c2ccc(O)c(O)c2)cc(I)c1O 12.2 µM
NC[C@@H]1O[C@H](C23CC4CC(CC(C4)C2)C3)Cc2c1ccc(O)c2O 19.3 µM
O=C(N[C@@H](Cc1ccccc1)C(=O)CCl)OCc1ccccc1 3.85 µM

Reference: PubChem BioAssay AID2060323 (National Center for Advancing Translational Sciences (NCATS), 2025)
